Our source for the z-score and composite z-score values is PubChem BioAssay.

Test [1] is described as follows: compound effects on lung adenocarcinoma cell viability – A549, calcein-AM fluorescence, 48 h, basal, profiling panel (AID 1162). Further: test concentration not given here. The conditions noted are these: higher = more signal.
Test [2] in a line: compound effects on differentiated 3T3-L1 adipocyte viability – cell-based, 3T3-L1 adipocytes, calcein-AM fluorescence, 48 h, basal, profiling panel (AID 1163). Further: test concentration not given here. The conditions noted are these: 3T3-L1 adipocytes viability, higher = more signal.
Test [3] in a line: compound effects on hepatocellular carcinoma cell viability – HepG2, calcein-AM fluorescence, 48 h, basal, profiling panel (AID 1164). Further: test concentration not given here. To be noted: higher = more signal.
The nature of test [4]: compound effects on multiple myeloma cell viability – MM1S, calcein-AM fluorescence, 48 h, basal, profiling panel (AID 1165).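 Further: viability of MM1S multiple myeloma cells under basal unstimulated conditions; test concentration not given here.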 To be noted: higher = more signal.
A short description of test [5]: calcein-AM signal in unstimulated myeloma cells – cell-based, calcein-AM fluorescence, 48 h, PK04 Diversity Set, profiling panel (AID 1166).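 Further: cells grown under basal conditions without added stimulus; test concentration not given here.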 To be noted: RPMI8226 myeloma viability, higher = more signal.
Test [6] can be described thus: JC-1 mitochondrial signal, unstimulated HepG2 cells – cell-based, JC-1 fluorescence, 24 h, 100 nL compound, profiling panel (AID 1167). Further: test concentration not given here. The conditions noted are these: HepG2 mitochondrial potential, higher = more signal.
Test [7] in a line: JC-1 mitochondrial signal, unstimulated adipocytes – cell-based, JC-1 fluorescence, 3T3-L1 adipocytes, 24 h, 100 nL compound, profiling panel (AID 1168). Further: test concentration not given here. To be noted: JC-1 mitochondrial fluorescence, higher = more signal, called active from +8 up or from −8 down.
Test [8] in a line: JC-1 mitochondrial signal, unstimulated myeloma cells – cell-based, JC-1 fluorescence, RPMI8226, 24 h, 100 nL compound, profiling panel (AID 1169). Further: test concentration not given here. To be noted: JC-1 mitochondrial potential fluorescence, higher = more signal.
Test [9] in a line: JC-1 mitochondrial signal, unstimulated MM1S myeloma – cell-based, JC-1 fluorescence, 24 h, 100 nL compound, profiling panel (AID 1170). Further: test concentration not given here. The conditions noted are these: MM1S mitochondrial potential, higher = more signal.
Test [10] can be described thus: resazurin metabolic signal in A549 cells – cell-based, resazurin fluorescence, 24 h, PK04 Diversity Set, profiling panel (AID 1171). Further: test concentration not given here. To be noted: A549 viability, higher = more signal, called active from +8 up or from −8 down.
The nature of test [11]: resazurin metabolic signal in HepG2 cells – cell-based, resazurin fluorescence, 24 h, PK04 Diversity Set, profiling panel (AID 1172). Further: test concentration not given here. The conditions noted are these: HepG2 viability, higher = more signal.
Test [12] can be described thus: budding yeast growth changes without added modifier – OD600, strain BY4716, 24 h, basal condition, primary screen (AID 1173). The conditions noted are these: S. cerevisiae BY4716 growth, OD600, 24 h; higher = more signal, called active from +8 up or from −8 down.
Test [13] can be described thus: viability profiling in MM1S myeloma cells – cell-based, resazurin fluorescence, basal, 24 h, PK04 Diversity Set, profiling panel (AID 1174). Further: test concentration not given here. The conditions noted are these: higher = more signal, called active from +8 up or from −8 down.
For test [14], the target named is Dihydroorotate dehydrogenase (quinone), mitochondrial (Plasmodium falciparum (isolate 3D7)) (UniProt Q08210). Nature of the test: inhibition of P. falciparum DHODH – biochemical, C-terminal His tag, absorbance 600 nm, primary screen (AID 1175).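 Further: recombinant parasite enzyme with a five histidine tag at its C terminus; test concentration not given here.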 The conditions noted are these: PfDHODH enzyme, DCIP absorbance 600 nm; higher = more signal, called active from +8 up or from −8 down.
Chain of Dihydroorotate dehydrogenase (quinone), mitochondrial (Plasmodium falciparum (isolate 3D7)) (Q08210 whole entry, looked up): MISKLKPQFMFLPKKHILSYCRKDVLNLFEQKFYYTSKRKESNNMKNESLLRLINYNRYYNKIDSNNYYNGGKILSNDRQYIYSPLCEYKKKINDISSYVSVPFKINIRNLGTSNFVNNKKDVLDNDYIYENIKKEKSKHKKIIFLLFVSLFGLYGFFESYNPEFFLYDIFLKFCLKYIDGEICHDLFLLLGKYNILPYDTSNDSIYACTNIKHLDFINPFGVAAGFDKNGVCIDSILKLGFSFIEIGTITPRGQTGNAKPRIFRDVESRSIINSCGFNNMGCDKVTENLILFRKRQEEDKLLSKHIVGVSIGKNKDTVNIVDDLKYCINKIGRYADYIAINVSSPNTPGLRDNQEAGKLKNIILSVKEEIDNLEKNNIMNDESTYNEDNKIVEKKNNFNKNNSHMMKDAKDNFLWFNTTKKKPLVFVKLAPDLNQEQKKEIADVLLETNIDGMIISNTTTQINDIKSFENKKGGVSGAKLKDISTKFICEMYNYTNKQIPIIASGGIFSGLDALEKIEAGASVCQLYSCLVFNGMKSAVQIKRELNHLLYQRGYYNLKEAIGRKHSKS

Test [15] in a line: inhibition of PAO1 biofilm formation – strain PAO1, LB-PBS medium, absorbance 600 nm, primary screen (AID 1176). Further: test concentration not given here. To be noted: P. aeruginosa PAO1 growth/biofilm, A600, 12 h; higher = more signal.
Test [16] in a line: growth modulation of vineyard yeast isolate – strain RM11-1a, OD600, basal, 24 h, primary screen (AID 1177).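 Further: cultures grown under basal conditions with no added stressor; test concentration not given here.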 To be noted: S. cerevisiae RM11-1a growth, OD600, 24 h; higher = more signal, called active from +8 up or from −8 down.
A short description of test [17]: growth of efflux-deficient E. coli DRC39 – strain DRC39, OD650, 24 h, E. coli filamentation inducers, primary screen (AID 1178).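 Further: growth measured as culture turbidity by optical density at 650 nm; test concentration not given here.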 The conditions noted are these: E. coli DRC39 acrAB, higher = more signal, called active from +8 up or from −8 down.
A short description of test [18]: growth of efflux-deficient E. coli DRC39 – strain DRC39, OD650, 48 h, E. coli filamentation inducers, primary screen (AID 1179).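 Further: screen aims at cell division blockers that make cells filament.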 The conditions noted are these: E. coli DRC39 delta-acrAB growth, higher = more signal, called active from +8 up or from −8 down.
The nature of test [19]: viability profiling in RPMI8226 myeloma cells – cell-based, resazurin fluorescence, basal, 24 h, PK04 Diversity Set, profiling panel (AID 1180).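 Further: RPMI8826 multiple myeloma cell line at 5000 cells per well; test concentration not given here.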 The conditions noted are these: higher = more signal.
Test [20] concerns the target E3 ubiquitin-protein ligase XIAP (Homo sapiens) (UniProt P98170). The experiment in a line: small molecules binding XIAP protein – biophysical, small-molecule microarray, fluorescence 635 nm, primary screen (AID 1181).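 Further: score merges 667 nm emission and signal to noise over triplicate slides.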 The conditions noted are these: higher = more signal.

Calls of active or inactive are those of the source. Unless noted, how the calls were made is not given here.

Chain of E3 ubiquitin-protein ligase XIAP (Homo sapiens) (P98170 whole entry, looked up): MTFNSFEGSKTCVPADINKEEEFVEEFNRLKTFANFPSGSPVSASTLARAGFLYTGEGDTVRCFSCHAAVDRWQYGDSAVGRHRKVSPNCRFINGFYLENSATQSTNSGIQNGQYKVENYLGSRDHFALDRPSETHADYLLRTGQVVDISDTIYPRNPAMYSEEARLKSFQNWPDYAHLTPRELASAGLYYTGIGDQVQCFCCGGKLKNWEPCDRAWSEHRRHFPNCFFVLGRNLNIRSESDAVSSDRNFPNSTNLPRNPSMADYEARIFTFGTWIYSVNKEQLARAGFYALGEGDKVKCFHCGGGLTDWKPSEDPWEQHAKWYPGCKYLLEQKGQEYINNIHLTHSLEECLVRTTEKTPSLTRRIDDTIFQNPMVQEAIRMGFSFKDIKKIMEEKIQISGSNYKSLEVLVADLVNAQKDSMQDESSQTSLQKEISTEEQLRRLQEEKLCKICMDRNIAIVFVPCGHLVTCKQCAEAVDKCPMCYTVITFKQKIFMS

As for `C=C(/C(=C/C[C@@H](OC(C)=O)c1ccccc1OCCO)c1cc(C(=O)OC)ccc1OC)C(C)C`, the z-score is 0.793 in [1]; -0.515 in [2]; 0.561 in test [3]; -3.21 in test [4]; -1.11 in [5]; 0.605 in test [6]. The z-score in test [7] was 0.118 (inactive); in test [8] it was 0.367; in test [9], -0.503; in test [10], 0.583 (inactive); in test [11], 0.862; in test [12] it was -1.18 (inactive). Also, the z-score in test [13] was -0.296 (inactive); in [15] it was 0.0478 (inactive); in [16] it was 0.508 (inactive); in test [17], 1.62 (inactive); in [18], 1.04 (inactive); in test [19], 0.676. For the same compound, the composite z-score is -1.22 (inactive) in test [14] and -0.323 in [20].

For the compound `CC(C)[C@@H](C(=O)O)n1cc(-c2ccccc2)nn1`, the z-score in test [1] was -0.633; in test [2], -0.582; in test [3], -0.354; in [4] it was -0.117; in test [5] it was -0.887; in test [6], -1.36. The z-score was -1.2 (inactive) in test [7]; 0.00787 in test [8]; 0.00093 in [9]; -0.423 (inactive) in [10]; -0.606 in test [11]; -0.291 (inactive) in test [12]. Moreover, the z-score in test [13] was -0.372 (inactive); in test [15], -0.145 (inactive); in test [16], -0.618 (inactive); in [17], 0.0178 (inactive); in test [18], -0.279 (inactive); in test [19], -0.874. In addition, the composite z-score was -0.207 (inactive) in test [14] and 0.0402 in test [20].

As for `CCCCCCCCCCC(O)C1C=CC2C(=O)N(C)C(=O)C2N1N1CCCCC1` (stereo not given), the z-score in [1] is -1.25; in [2] it was -1.6; in [3] it was -1.17; in test [4], -3.29; in test [5], -3.54; in [6], -0.235. Also, the z-score in [7] is -1 (inactive); in test [8], -1; in test [9], -0.517; in test [10] it was -0.041 (inactive); in [11], -1.36; in [12] it was 0.447 (inactive). Besides, the z-score is -1.35 (inactive) in test [13]; 0.944 (inactive) in test [15]; 1.53 (inactive) in test [16]; -0.619 (inactive) in test [17]; -0.373 (inactive) in [18]; -1.18 in test [19]. Further, the results for the composite z-score in [14] and in [20] were 1.24 (inactive) and 0.0264, respectively.

Turning to `CN(C)CCCC[C@@H]1NC(=O)[C@H]2C[C@@H](C(=O)O)[C@@H](c3cccc(OCCO)c3)N2C1=O`, the z-score in [1] is -0.17; in [2], 0.174; in test [3], 0.41; in test [4] it was -3.21; in test [5], 0.584; in test [6], 0.773. The z-score in test [7] is -0.829 (inactive); in [8], -0.786; in [9] it was -0.713; in test [10] it was 0.618 (inactive); in test [11], 0.629; in [12] it was -1.12 (inactive). Moreover, the z-score was 0.499 (inactive) in test [13]; -0.0185 (inactive) in [15]; -0.452 (inactive) in test [16]; -0.0925 (inactive) in test [17]; -0.151 (inactive) in test [18]; 0.546 in test [19]. The composite z-score is -0.614 (inactive) in test [14] and 0.332 in [20].

`C=CCN1C(=O)[C@]2(O[C@H](CCO)[C@@H]([Si](C)(C)c3ccc(OC)cc3)[C@@H]2C)c2ccccc21`: the z-score is -3.94 in test [1]; -0.448 in test [2]; -4.62 in test [3]; -2.7 in [4]; -4.37 in [5]; -3.42 in test [6]. Further, the z-score is -0.0442 (inactive) in test [7]; -1.18 in [8]; -2.21 in test [9]; -1.83 (inactive) in [10]; -2.84 in test [11]; -5.08 (inactive) in [12]. For the same compound, the z-score in test [13] is -1.46 (inactive); in test [15], 0.225 (inactive); in test [16] it was 1.55 (inactive); in test [17], -0.377 (inactive); in test [18] it was -1.46 (inactive); in test [19] it was -2.74. For the same compound, the composite z-score in [14] was 0.0196 (inactive); in test [20], -0.144.

With `O=C1OCCC=C[C@H]2OC34C=CCN(CCN5CCOCC5)C(=O)[C@H]3N(CCCO)C(=O)[C@@H]4C12` (stereo not given in full), the z-score was 0.531 in test [1]; 0.473 in test [2]; 0.127 in [3]; -0.0305 in test [4]; -0.0605 in [5]; -0.338 in [6]. Moreover, the z-score in [7] was 1.33 (inactive); in test [8] it was 0.398; in test [9], -0.139; in test [10], -0.784 (inactive); in [11], -0.368; in test [12] it was -0.494 (inactive). Moreover, the z-score in test [13] is -0.525 (inactive); in [15] it was -0.481 (inactive); in test [16], 0.23 (inactive); in test [17], -0.418 (inactive); in test [18], -0.822 (inactive); in test [19], -0.62. The values for the composite z-score in test [14] and in [20] were 0.394 (inactive) and 0.0143, respectively.

Take `[N-]=[N+]=NCc1ccccc1[C@@H]1OC(c2ccc(OCCCO)cc2)=N[C@]1(Cc1ccccc1)C(=O)NCc1ccccc1`: the z-score was 0.53 in [1]; 0.592 in test [2]; 0.293 in test [3]; -0.856 in test [4]; -0.0369 in test [5]; 0.152 in test [6]. Besides, the z-score in test [7] was 0.594 (inactive); in test [8] it was -0.994; in test [9], -0.921; in test [10], 0.267 (inactive); in [11], 0.771; in [12] it was 0.467 (inactive). For the same compound, the z-score in test [13] was -0.0664 (inactive); in test [15] it was -0.223 (inactive); in test [16] it was 1.7 (inactive); in test [17], -0.0548 (inactive); in [18], 0.065 (inactive); in test [19] it was -0.484. Besides, the composite z-score was 0.101 (inactive) in test [14] and 0.1 in test [20].
